Screening data as filed in PubChem.
GAA850 FXN act = FXN promoter activators, primary screen, cell-based, luciferase luminescence, HEK293 lucGAA850 | activation, % at 6 µM | 360,000 compounds, 0.56% hits | HEK293 lucGAA850 FXN promoter luciferase reporter, 24 h; percent of 10 µM SAHA response;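 active = activation above the average of all compounds screened plus 3 SD, cutoff fixed separately per campaign, cut at about 7.5% in these data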
HSF-1 act = HSF-1 activators, primary screen, NIH3T3-HGL cells, MG132 stress, luminescence, single point; NIH3T3-HGL HSF-1 luciferase reporter, 8 h; 100% = twice DMSO control signal; activation, % at 9 µM; 300,000 compounds, 1.7% hits; AID 504408, 2011;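 active = mean replicate activation of at least 50% with a set share of replicates each reaching 50%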
AHR act = AHR activators, primary screen, cell-based, luminescence, luciferase reporter, human; AID 2796, 2010; 320,000 compounds, 2.5% hits; Aryl hydrocarbon receptor (Homo sapiens), P35869; AHR-responsive luciferase reporter cells; activation, % at 5 µM; in the data active = activation above about 47%
HSF1 inhib = HSF1 inhibitors in luciferase reporter cells, primary screen, cell-based, NIH3T3, luminescence; activity change, negative = inhibition, % at 7.5 µM (by protocol); 300,000 compounds, 0.77% hits; NIH3T3-HGL HSE-luciferase, MG132-induced, luminescence 8 h; hits give low values;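 active = more than half of replicate wells show activity change below -50%, luminescence cut by over half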;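 also: luciferase reports HSF-1 transcriptional activity via heat shock element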
NR0B1 inh = DAX1 (NR0B1) inhibitors, primary screen, cell-based, HEK293, Gal4-DAX1, luciferase luminescence. Nuclear receptor subfamily 0 group B member 1 (Homo sapiens), P51843. HEK293 Gal4-DAX1 luciferase reporter. inhibition, % at 6.75 µM. 340,000 compounds, 0.99% hits. AID 504766, 2011;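 active = inhibition above the mean over all tested compounds plus 3 SD, cut at about 4.2% in these data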;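 also: inhibition shows as a rise in luminescence from relieved DAX1 repression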
Target sequence (P51843 207-470 limits assumed): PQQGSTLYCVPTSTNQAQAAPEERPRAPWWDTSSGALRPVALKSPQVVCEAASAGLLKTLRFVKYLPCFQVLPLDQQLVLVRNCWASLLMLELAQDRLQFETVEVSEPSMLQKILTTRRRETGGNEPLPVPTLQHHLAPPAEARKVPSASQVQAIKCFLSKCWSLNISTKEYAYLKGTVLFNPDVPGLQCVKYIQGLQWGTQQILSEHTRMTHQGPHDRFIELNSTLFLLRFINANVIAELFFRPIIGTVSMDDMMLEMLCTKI
HSP90 inh = HSP90 inhibitors, primary screen, cell lysate, luminescence. 290,000 compounds, 0.91% hits. Rabbit reticulocyte lysate, luciferase refolding luminescence, 3 h. inhibition, % at 5.6 µM. AID 1789, 2009. Heat shock protein HSP 90 (rabbit reticulocyte lysate; luciferase refolding);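 active = inhibition above the screen-wide mean plus 3 SD, computed separately per campaign, cut at about 16% in these data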;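 also: inhibitors lower the luminescence because luciferase stays unfolded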
Hits are given with their value; n = inactive; x = no result shown. In the library only some 5.9% were active in any assay of this set; here they are far more common.

SMILES | GAA850 FXN act | HSF-1 act | AHR act | HSF1 inhib | NR0B1 inh | HSP90 inh
COCc1ccc(C(=O)N2CCCC(C(=O)c3ccc(SC)cc3)C2)o1 (stereo not given) | n | n | n | n | n | n
c1ccc(-c2nc(-c3cccnc3)n[nH]2)cc1 | x | n | 64.7 | n | x | n
CN1C(=O)/C(=C2\SC(N)=NC2=O)c2ccccc21 | n | n | 73 | n | n | n
S=c1[nH]cc(-c2ccccc2)n1-c1ccccc1Cl | n | 57 | n | n | n | n
CC1(CCc2ccccc2)NC(=S)N(c2ccc(Cl)cc2)N1 (stereo not given) | n | n | 55 | n | n | n
O=C1/C(=C\c2cccnc2)Sc2ccccc21 | n | n | 53 | n | n | n
O=C(NC1CCCCC1)NS(=O)(=O)c1ccc2c(c1)CCC2 | n | x | x | x | n | x
O=C(C1=C(O)C(=O)N(Cc2cccnc2)C1c1ccccn1)c1cccs1 (stereo not given) | n | n | n | n | n | n
C=CCNC(=O)COc1ccccc1C#N | n | n | n | n | n | n
COc1ccc(CCNC(=O)C(=O)c2cn(CC(=O)N3CCCC3)c3ccccc23)cc1OC | n | x | x | x | n | x
CC(C)(C)c1cc(Br)c(O)c(N=Nc2ccc(S(=O)(=O)N3CCOCC3)cc2)c1 | n | n | n | n | n | n
C/C(=N\NC(=S)NC(C)C)c1ccc(Cl)c([N+](=O)[O-])c1 | n | n | n | n | 4.6 | n
Cc1cnc(NC(=O)CCN2C(=O)C3CCCCC3C2=O)s1 (stereo not given) | n | n | n | n | 6.7 | n
Cc1nc2ccc(S(=O)(=O)NC(C(=O)NCc3cccs3)C(C)C)cc2s1 (stereo not given) | n | n | n | -81 | n | n
COCCN(C(=S)Nc1c(C)cccc1C)C(C)c1cccnc1 (stereo not given) | n | n | n | -52 | n | n
COc1ccc2c(c1OC)C(=O)OC2Nc1nc(-c2cc3cc(Br)ccc3oc2=O)cs1 (stereo not given) | n | n | n | n | 4.8 | n
Cc1ccc2nc(-c3ccc(O)cc3)oc2c1 | n | n | n | n | n | n
COc1ccc(C2c3c(ncn(CCCO)c3=N)Oc3ccc4ccccc4c32)cc1 (stereo not given) | n | 58.4 | n | n | n | n
CCOC(=O)c1c(C)[nH]c(C)c1S(=O)(=O)N1CCN(c2cccc(C)c2)C(C)C1 (stereo not given) | n | 87 | n | n | n | n
Cc1nc2ccc(NC(=O)N3CCSCC3)cc2s1 | n | n | n | -60 | n | n
CCCCN(C(=O)CSc1ncn[nH]1)c1c(N)n(Cc2ccccc2)c(=O)[nH]c1=O | n | x | n | x | n | x
CC(=O)N1CCN(CC(=O)Nc2ccccc2C(=O)Nc2ccccc2)CC1 | n | x | n | x | n | x
COC(=O)C1(O)CC(CC(C)C)=NN1C(=O)c1ccccc1 (stereo not given) | n | 148.3 | n | n | n | n
Cc1ccc2c(c1)sc1nc(=O)n(-c3ccccc3)c(=O)n12 | n | 58 | n | n | n | n
Cc1ccc(N(C(=O)CNC(=O)c2ccco2)C(C(=O)NC2CCCC2)c2cccnc2)cc1C (stereo not given) | n | n | n | n | 4.3 | n
SMILES | GAA850 FXN act | HSF-1 act | AHR act | HSF1 inhib | NR0B1 inh | HSP90 inh
COc1ccc(OC)c(N/C(N)=N/c2nc(C)cc(C)n2)c1 | n | n | 66 | n | n | n
O=C(NCCc1cccs1)c1cccs1 | n | n | n | n | n | n
O=C(c1cccn2c(=O)c3cc(Cl)ccc3nc12)N1CCN(Cc2ccc3c(c2)OCO3)CC1 | n | n | 70 | n | n | n
Cc1cc(=O)[nH]c(N/N=C/c2ccc(O)c(O)c2)n1 | n | 61.5 | n | n | n | n
CC(C)(C)/C(O)=C/c1nc2ccccc2[nH]c1=O | n | n | n | n | n | n
O=c1c(Cl)c(Nc2cccc(Cl)c2)cnn1-c1nc2ccccc2s1 | n | n | n | n | n | 16
Nc1nc(Br)c2c(F)cccc2c1-c1ccccc1 | n | n | n | n | n | n
Cc1ccc2c(c1)-c1cc(C)nn1C(c1sccc1C)N2 (stereo not given) | n | n | n | n | n | n
Cc1ccccc1NC(=O)Nc1ccccn1 | n | n | n | n | n | n
